Bioassay records as filed in PubChem.
HDAC3 inhib: HDAC3 deacetylase inhibitors, primary screen, biochemical, fluorescence, cell-free homogeneous; Histone deacetylase 3 (Homo sapiens), O15379; recombinant HDAC3, fluorogenic peptide/trypsin coupled; inhibition, % at 8.3 µM; 0.15% of 320,000 active; AID 2718, 2010; in the data active means inhibition above about 26%, passing the limit was not always enough
ERp5 block: inhibitors of ERp5-driven insulin aggregation, primary screen, biochemical, turbidity, absorbance 650 nm, single point. Protein disulfide-isomerase A6 (Homo sapiens), Q15084. 90 min. inhibition, % at 9.99 µM. 0.05% of 350,000 active. AID 651711, 2012;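 active means mean replicate inhibition above about 25%, with every replicate also reaching it, limit read from the data, passing the limit was not always enough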
SIRT5 inh: SIRT5 desuccinylase inhibitors, primary screen, biochemical, fluorescence imaging, single point, set 5; 1.1% of 330,000 active; NAD-dependent protein deacylase sirtuin-5, mitochondrial (Homo sapiens), Q9NXA8; Purified SirT5, succinyl-peptide AMC, trypsin-coupled fluorescence; inhibition, % at 15 µM; in the data active means inhibition above about 15%
ERAP1 inh: human ERAP1 aminopeptidase inhibitors, primary screen, biochemical, single point, plate reader. recombinant ERAP1, Leu-AMC fluorescence, 60 min. inhibition, % at 10.7 µM. 0.15% of 340,000 active. AID 652197, 2013;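 active means mean replicate inhibition of at least 30%, or all replicates individually reaching that 30% level; inactive means mean below 30% and not every replicate reaching it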;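 further: 0% = neutral control wells and 100% = L-leucinethiol positive control wells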
PDI turbidity: inhibitors of human PDI, primary screen, biochemical, turbidity, single point, plate reader. Protein disulfide-isomerase (Homo sapiens), P07237. inhibition, % at 10 µM. 0.052% of 350,000 active. PDI insulin aggregation turbidity, A650, 90 min;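 active means mean inhibition across replicates of 30% or more, whatever share of single replicates reach that level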
Target sequence (P07237 whole entry, looked up): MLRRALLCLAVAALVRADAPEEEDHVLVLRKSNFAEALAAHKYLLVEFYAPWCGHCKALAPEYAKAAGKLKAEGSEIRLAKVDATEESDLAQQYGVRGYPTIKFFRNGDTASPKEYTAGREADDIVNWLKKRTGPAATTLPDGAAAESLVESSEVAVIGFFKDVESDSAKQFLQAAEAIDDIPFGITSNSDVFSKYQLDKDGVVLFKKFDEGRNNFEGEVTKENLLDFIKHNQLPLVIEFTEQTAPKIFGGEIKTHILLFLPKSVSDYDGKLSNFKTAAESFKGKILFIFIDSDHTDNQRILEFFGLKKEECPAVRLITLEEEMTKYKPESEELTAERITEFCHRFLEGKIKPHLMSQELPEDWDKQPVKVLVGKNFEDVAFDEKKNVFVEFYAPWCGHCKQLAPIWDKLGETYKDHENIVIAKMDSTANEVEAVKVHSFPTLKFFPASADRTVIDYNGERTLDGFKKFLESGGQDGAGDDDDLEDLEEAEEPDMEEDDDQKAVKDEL
* marks the source's active call; other numbers are inactive results; / = no result given; ! = not active in a repeat. The sample as a whole holds a higher share of hits than the screen did.

SMILES	HDAC3 inhib	ERp5 block	SIRT5 inh	ERAP1 inh	PDI turbidity
O=C(NN1C(=O)/C(=C/C=C/c2ccco2)SC1=S)c1ccccc1O	1.8	0.7	45.7*	-0.2	8.1
C[C@@]12CC(=O)NC1N(C(=O)c1ccccc1)C(c1ccccc1OC(=O)c1ccccc1)C2 (stereo partly drawn)	-2.2	/	/	/	9.2
COc1cccc(-c2cc(C(=O)NCC3CCCO3)c3cc(Br)cc(C)c3n2)c1 (stereo not drawn)	-9.3	3.9	17.3*	5.7	-0.2
COc1ccc(NC(=O)Nc2ccc3c(c2)C(=O)N([C@@H](C)CO)C[C@@H](C)[C@H](CN(C)C(=O)Nc2ccc(C(F)(F)F)cc2)OCCCC[C@@H](C)O3)cc1	/	0.6	18.1*	-6.1	/
O=C(Nc1ccc2c(c1)[C@H]1C[C@@H](CC(=O)N3CCc4ccccc4C3)O[C@H](CO)[C@H]1O2)C1CCOCC1	/	1.7	-4.2	-0.4	/
Cc1ccc(S(=O)(=O)Nc2ccc3c(c2)C(=O)N([C@H](C)CO)C[C@H](C)[C@H](CN(C)S(=O)(=O)c2ccc(Cl)cc2)O3)cc1	/	20.8	8.3	-0.2	/
CCOC(=O)N(C)C[C@@H]1OCc2ccccc2-c2c(n(C)c3ccccc23)C(=O)N([C@H](C)CO)C[C@@H]1C	/	-3.0	7.6	-1.4	/
C[C@H](CO)N1C[C@H](C)[C@H](CN(C)Cc2ccc(C(F)(F)F)cc2)OCc2ccccc2-c2ccccc2C1=O	/	-2.7	13.6	-12.4	/
CN(C)c1ccc(/C=N/NC(=O)c2nnn(-c3nonc3N)c2CN(C)c2ccccc2)cc1	-7.0	3.5	16.6*	0.8	1.6
CCCc1cc(=O)[nH]c(SCC(=O)NC)n1	-1.5	/	/	/	9.4
COc1ccc(CN(C)C[C@H]2OCCCC[C@@H](C)Oc3ccc(NC(=O)Nc4c(C)noc4C)cc3C(=O)N([C@H](C)CO)C[C@H]2C)cc1	/	0.7	5.2	-2.6	/
COc1ccccc1C#Cc1cnc2c(c1)C(=O)N([C@H](C)CO)C[C@@H](C)[C@H](CN(C)C(=O)CN(C)C)O2	/	0.8	5.2	0.5	/
CCC(NC(=O)NCc1ccc2c(c1)OCO2)(C(F)(F)F)C(F)(F)F	6.4	/	/	/	1.6
C[C@H](CO)N1C[C@H](C)[C@@H](CN(C)S(=O)(=O)c2ccc(Cl)cc2)OCCCC[C@H](C)Oc2ccc(NS(=O)(=O)c3cn(C)cn3)cc2C1=O	/	-0.6	2.4	-0.2	/
CC(C)(C)S(=O)(=O)N1Cc2cc(=O)n(Cc3ccccc3)c(CCO)c2[C@H]1CCO	/	-0.4	0.5	-1.7	5.4
C[C@@H]1CCCCO[C@@H](CN(C)C(=O)Nc2ccc(F)cc2)[C@@H](C)CN([C@@H](C)CO)C(=O)c2cc(NC(=O)Nc3ccc(F)cc3)ccc2O1	/	3.5	2.8	2.0	/
C[C@H](CO)N1C[C@H](C)[C@H](CN(C)CC2CC2)Oc2cc(C#Cc3ccc(F)cc3)ccc2S1(=O)=O	/	-0.3	16.9*	6.5	/
C[C@@H]1CN([C@@H](C)CO)C(=O)Cc2cc(NS(=O)(=O)c3ccc(F)cc3)ccc2O[C@@H]1CN(C)CC1CCCCC1	/	1.5	13.9	-1.6	/
COc1cccc(NC(=O)N(C)C[C@H]2Oc3cc(-c4ccccc4F)ccc3S(=O)(=O)N([C@H](C)CO)C[C@@H]2C)c1	/	0.3	5.5	1.8	/
CCCC(=O)n1nc(-c2ccco2)nc1N	40.3*	/	/	/	-4.4
O=C(O)CSCC(=O)Nc1ccc(Br)c(C(F)(F)F)c1	1.5	0.2	82.0*	/	-8.4
CNc1nc(NCc2ccccc2)c2sccc2n1	/	-10.1	19.5*	-4.8	-3.7
Cc1ccc(-c2csc(NCCn3c(-c4ccncc4)nc4cc(C(F)(F)F)ccc43)n2)cc1	0.0	-2.1	17.3*	9.3	13.6
COc1ccccc1NC(=O)CN1CCN(C(=O)C2CCCO2)CC1 (stereo not drawn)	-10.1	-6.1	45.6*	-2.1	3.3
COc1ccc(NC(=O)N[C@@H](CCSC)C(=O)O)cc1OC	3.3	-5.8	19.1*	-2.4	6.4
C=CC[C@@H](CC(=O)N[C@H](CO)Cc1ccccc1)C(=O)N[C@H](COC(=O)[C@@H](CC=C)CC(=O)OC(C)(C)C)Cc1c[nH]c2ccccc12	10.8	2.1	/	-1.8	1.6
CO[C@@H]1CN(C)C(=O)c2cc(NC(=O)Nc3c(C)noc3C)ccc2OC[C@H](C)N(CC2CC2)C[C@@H]1C	/	0.8	-4.6	-2.1	/
